# ± gives the standard deviation of the averaged measurements. In all, about 25,000 sequences were measured (“ln(normalized median fluorescence intensity)”: median about 7.9, highest 2% from about 11 on). The sample as a whole holds a higher share of the highest values than the screen did.
# System: PfAP2-I AP2 domain 3 (GST-tagged)
# Assay: gcPBM binding intensity (ln(normalized median fluorescence intensity)); higher = stronger DNA binding
# Outline: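 Probes on an Agilent 4 × 180k array were primer-extended, double-stranded and 36 bp long, taken from intergenic genomic regions, with negative controls added. GST-tagged P. falciparum DNA-binding domains from E. coli, about 25 μg on average, were applied to the array for 1 h in 1× PBS containing 1% milk, 0.2 mg/ml BSA, 0.5% salmon testes DNA and 0.03% Triton X-100. Binding intensity, obtained after Alexa488 anti-GST antibody detection and a 488 nm scan, is the highest Masliner-normalised natural-log median intensity across replicate spots of either probe orientation.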
row,Sequence,gcPBM binding intensity (ln)
1,ACATGAAACTATAAACGTACATACATACATATATAT [XGTACX_site5011],8.09 ± 0.6
2,GAAGTAGATGGAAAAGTGCACTGTAATGGTTATATT,10.6 ± 0.035
3,TGCATAATTAAAAATGGTACACTGTATTTATAATAT [XGTACX_site1575],7.95 ± 0.61
4,ATAGAACTATATTGCACACATAATATATATATATAT [CACACA_site3189],10.5 ± 0.52
5,ACAAGACAGATATATACACACATACATACATACATA [CACACA_site7472],8.12 ± 0.64
6,CTTAAAATATATTTAGTGCATATACTAATATATTAT,10.2 ± 0.45
7,TTTTTTTTGATATATACACACAATAAATAAATATAA [CACACA_site7400],7.78 ± 0.39
8,TATATATATATATATGTGCACATATATATGATATTA,9.79 ± 0.28
9,TGTATATATTTGTGCACACCAAAGTTTGATTTTATT [CACACA_site1860],10.9 ± 0.099
10,ATATAAATACGGTGTGCACACACATAATATATATAT [CACACA_site2271],9.52 ± 0.26
11,CACTAAAAGAAACACACACACACACCCATATATATA [CACACA_site4151],8.44 ± 0.75
12,TTCATTCAAATTAACGTGCACATTATTAGTAAAAAC,11.05 ± 0.035
13,ATATCATTTTCCTGCACACATAAATTTATATAATAT [CACACA_site1048],9.45 ± 0.38
14,CCCGTAAATACAAAAAGTACAAAAGTTCATCTTATA [XGTACX_site1154],7.93 ± 0.99
15,AAATATAATATATGCACACATACATACATATATATA [CACACA_site104],9.41 ± 0.3
16,ATTTATATATATATAGGTACACATATTTATATATAA [XGTACX_site8487],7.58 ± 0.41
17,ATATTTTATGTAAAGGTGCAAAACAACATTAAAAAA,10.9 ± 0.47
18,TGTATGTTATATACAACACACAAAAAAAAACAAGTT [CACACA_site301],7.62 ± 0.7
19,TTTCTTTTTTTTTAATGTACTTTTTTTATAAAAGGT [XGTACX_site5688],7.99 ± 0.23
20,TTCATATTATAGTGCACACAAAAATATATATATGGT [CACACA_site2855],11.3 ± 0.43
21,TATATTAACAAAATGGTGCAATAATTTCTATATTAT [GTGCAC_site9857],11.3 ± 0.61
22,TACCTTTTTTGTTTTATGCACACCATATAACCAAGG [CACACA_site30],10.3 ± 0.33
23,TTAATTATTATATAAGTGCAATAATAAAAAGTTGTA [GTGCAC_site9552],10.7 ± 0.76
24,GTAATATCAATATAAAGTACACACTATAGTATGTAT [XGTACX_site4714],7.66 ± 0.49

row,Sequence,gcPBM binding intensity (ln)
1,TAAATGAAAATATGTACACACTTGAAAACTTTTATG [CACACA_site7388],7.84 ± 0.45
2,ATATTATAATTGAAGGTGCAAAATGTAATATAGATA [GTGCAC_site9661],10.9 ± 0.49
3,TATCATTTTTTTAAAACACACATAATAATATAAATA [CACACA_site2845],7.82 ± 0.31
4,TATGAATGTATATGTTGTACATATAAATATTTATAT [XGTACX_site1146],7.72 ± 0.34
5,AATATTTTAATGCACACACACAAAAAAAAAAAAAAA [CACACA_site7374],11.5 ± 0.73
6,ATATATTTTATATGTGTGCACTATATATATATATAT,11.4 ± 0.3
7,ATTTCCTTTTGTTTCAGTACATAATTTTTTTTTTTT [XGTACX_site4842],7.88 ± 0.62
8,ATGAAACAGTAACATTGTACTTTTACAAAAAAATAA [XGTACX_site806],7.7 ± 0.33
9,ATTATAAAAGAATTTTTTTTTATTTCATTAAAATAT [CACACA_negctrl_site1137],7.09 ± 0.47
10,CAATTTTACTCATAAACACACATATATATGTTATTA [CACACA_site3152],7.66 ± 0.53
11,TATAAGAGGATATATACACACAAAAATATGTACAGT [CACACA_site6885],7.92 ± 0.52
12,TATTTTGCAAAATGTGCATGTTGTGTATTATGTGAC [TGCATGCA_site59],8.97 ± 0.51
13,GAATGTAAATATTAAAGTACACAGAATATATCTTCA [XGTACX_site8149],7.79 ± 0.16
14,TATAAAAAAAAAAAATATATATATATATAAATATAA [TGCATGCA_negctrl_site367],7.28 ± 0.37
15,TTTATCATGAACAGAAGTACATTTATATCAATGTCT [XGTACX_site6470],7.5 ± 0.47
16,AAAGTATATAGGATACGTACATACATAAATAAATAA [XGTACX_site8216],7.84 ± 0.73
17,AATAAAAATTTACTTTGTACACATATTAAATTCAAT [XGTACX_site1957],7.83 ± 0.15
18,AAAAATAAAGGGTGTGCACACAAAAATATATATATA [CACACA_site1727],9.8 ± 0.14
19,CTTAATAAGAATAAATGTACAAGGGATAAAAAATTT [XGTACX_site3213],8.02 ± 0.73
20,TTAGCAACTATTACTACACACATTTTTATATAACTT [CACACA_site6762],7.84 ± 0.59
21,ATATATATATATATAGTGCACATTTATATAATTATT,11.43 ± 0.092
22,ATAAAAATAAAAAGTGTGCACACAAAAATATATATA [GTGCAC_site9931],9.96 ± 0.33
23,TACACCCATAGACACACACACACGCATAAAAAAAAA [CACACA_site8428],8.36 ± 0.34
